About 83,000 compounds went through this panel and 20% of them were active in at least one assay; those are over-represented in the sample as a whole.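 Single-dose data. Exposure time 48 hours. Values below 10 considered active.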 A number with no mark means an inactive call. Active and inactive are the calls of the source.

The text below walks through data of PubChem BioAssay (NCI).

Assay in all cases: NCI-60 one-dose screen, 48 h (100 = growth as untreated, 0 = no growth, -100 = all killed)
One assay deals with HT29 colon. Conditions: 10 µM unless noted.
The next assay has as its system SNB-75 CNS. Conditions: 10 µM unless noted.
The next assay relates to SNB-19 CNS. The conditions noted are these: 10 µM unless noted.
In a further assay the test system is U251 CNS. The conditions noted are these: 10 µM unless noted.
A further assay concerns PC-3 prostate. Conditions: 10 µM unless noted.
In a further assay the test system is SK-MEL-5 melanoma. Conditions: 10 µM unless noted.
For the next assay, the system named is UACC-62 melanoma. Conditions: 10 µM unless noted.
The next assay has as its system LOX IMVI melanoma. Conditions: 10 µM unless noted.
The subject of the next assay is SK-MEL-28 melanoma. Conditions: 10 µM.
Another assay deals with SK-MEL-2 melanoma. The conditions noted are these: 10 µM unless noted.
For a further assay, the system named is EKVX NSCLC. Conditions: 10 µM unless noted.
The subject of the next assay is SN12C renal. The conditions noted are these: 10 µM unless noted.
Another assay concerns UO-31 renal. The conditions noted are these: 10 µM unless noted.
For a further assay, the system named is TK-10 renal. Conditions: 10 µM unless noted.
Another assay relates to ACHN renal. Conditions: 10 µM unless noted.
The next assay relates to CAKI-1 renal. The conditions noted are these: 10 µM unless noted.
For the next assay, the system named is A498 renal. Conditions: 10 µM unless noted.
The next assay relates to CCRF-CEM leukemia. The conditions noted are these: 10 µM unless noted.
A further assay deals with MOLT-4 leukemia. Conditions: 10 µM unless noted.
The subject of a further assay is SR leukemia. The conditions noted are these: 10 µM unless noted.

Turning to `COc1c(B(O)O)cccc1-c1nc2ccc3[nH]ncc3c2c2c1C1CCC2C1` (stereo not given), the growth in the assay on HT29 colon was 71.9%; in the assay with SNB-75 CNS, 2.23% (active); in the assay on SNB-19 CNS, 74%; with U251 CNS it was 66.4%; in the assay on PC-3 prostate, 76.9%; in the assay on SK-MEL-5 melanoma, 75.7%. Moreover, the growth with UACC-62 melanoma was 70.3%; in the assay with LOX IMVI melanoma it was 52%; in the assay on SK-MEL-28 melanoma it was 104%; in the assay with SK-MEL-2 melanoma, 80.8%; with EKVX NSCLC it was 101%; in the assay with SN12C renal, 59.8%. Moreover, the growth with UO-31 renal was 29.3%; with TK-10 renal, 44.2%; in the assay with ACHN renal it was 63.2%; with CAKI-1 renal, 1.43% (active); in the assay with A498 renal, 87.2%; with CCRF-CEM leukemia, 20.5%. Moreover, the growth in the assay on MOLT-4 leukemia was 52.8%.
Take `Nc1nc(N)c2c(n1)NC1(C=C(O)c3ccccc31)C1=C(N2)c2ccccc2C1=O` (stereo not given): the growth with HT29 colon is 125%; in the assay on SNB-75 CNS, 169%; with SNB-19 CNS it was 103%; in the assay with U251 CNS, 103%; in the assay on PC-3 prostate, 107%; in the assay on SK-MEL-5 melanoma it was 108%. Besides, the growth in the assay with UACC-62 melanoma was 110%; with LOX IMVI melanoma, 94.3%; in the assay with SK-MEL-28 melanoma, 108%; with SK-MEL-2 melanoma, 112%; in the assay with EKVX NSCLC, 113%; in the assay on SN12C renal, 102%. Further, the growth in the assay with UO-31 renal is 77.1%; with TK-10 renal, 142%; in the assay with ACHN renal it was 96.1%; in the assay with CAKI-1 renal it was 83.8%; in the assay on A498 renal, 109%; in the assay on CCRF-CEM leukemia it was 97.3%. The growth in the assay with MOLT-4 leukemia was 104%; in the assay with SR leukemia, 134%.
`CC1=C(C(=O)OCC2CCN(C(=O)OC(C)(C)C)CC2)[C@@H](c2cccc(C#N)c2)C2=C(CC(C)(C)CC2=O)N1`: the growth with HT29 colon is 18.3%; in the assay with SNB-75 CNS it was 56.9%; with SNB-19 CNS, 43%; in the assay with U251 CNS it was 41.4%; in the assay with PC-3 prostate, 48%; in the assay with SK-MEL-5 melanoma, 3.59% (active). The growth in the assay on UACC-62 melanoma is 43%; in the assay with LOX IMVI melanoma, 9.5% (active); in the assay on SK-MEL-28 melanoma, 61.3%; with SK-MEL-2 melanoma it was 70.4%; in the assay with EKVX NSCLC, 63.7%; with SN12C renal it was 42.7%. For the same molecule, the growth in the assay on UO-31 renal was 42.1%; in the assay on TK-10 renal, 68.5%; with ACHN renal, 38.5%; in the assay on CAKI-1 renal, 38.4%; in the assay with A498 renal, 75.3%; in the assay on CCRF-CEM leukemia, 36.8%. Also, in the assay on MOLT-4 leukemia, the growth was 12.5%.
Turning to `Cc1c(C(=O)OCCO)cc(-c2ccc(Cl)cc2)n1-c1ccc(Cl)cc1Cl`, the growth in the assay on HT29 colon is 74.6%; with SNB-75 CNS, 82.3%; in the assay with SNB-19 CNS, 90.6%; in the assay with U251 CNS, 77.7%; in the assay on PC-3 prostate, 70.4%; in the assay with SK-MEL-5 melanoma it was 67.1%. Also, the growth in the assay with UACC-62 melanoma is 54.5%; in the assay with LOX IMVI melanoma, 65.1%; in the assay with SK-MEL-28 melanoma, 70.8%; in the assay with SK-MEL-2 melanoma it was 95.9%; with EKVX NSCLC it was 63.8%; in the assay with SN12C renal it was 61.1%. Moreover, the growth in the assay with UO-31 renal was 69.4%; in the assay on TK-10 renal, 101%; with ACHN renal it was 71.4%; in the assay with CAKI-1 renal, 63.6%; in the assay on A498 renal, 77.3%; with CCRF-CEM leukemia it was 65.4%. The growth in the assay with MOLT-4 leukemia was 49.8%.
As for `O=c1oc2ccc(-c3ccc(F)cc3F)cc2c(=O)n1-c1ccc(Cl)c(C(F)(F)F)c1`, the growth in the assay on HT29 colon was 53.1%; in the assay with SNB-75 CNS it was 6.37% (active); in the assay with SNB-19 CNS it was 33.9%; in the assay on U251 CNS, 6.46% (active); in the assay on PC-3 prostate, 5.88% (active); with SK-MEL-5 melanoma, -69.6% (active). For the same molecule, the growth with UACC-62 melanoma is 0.294% (active); in the assay on LOX IMVI melanoma, 32.1%; in the assay on SK-MEL-28 melanoma, 20.3%; in the assay on SK-MEL-2 melanoma, -18.1% (active); in the assay on EKVX NSCLC, 55.4%; in the assay on SN12C renal it was 11.2%. Besides, the growth in the assay on UO-31 renal is 75.6%; with TK-10 renal, 15.8%; with ACHN renal, 18.2%; in the assay with CAKI-1 renal, -8.76% (active); in the assay with A498 renal it was -43.5% (active); with CCRF-CEM leukemia, 13.2%. Besides, in the assay with MOLT-4 leukemia, the growth is 6.67% (active).
`COc1cccc2c(=O)c3c(sc12)c(NCCCNCCO)nc1ccccc13`: the growth in the assay with HT29 colon is -43.8% (active); in the assay with SNB-75 CNS, 17.2%; in the assay on SNB-19 CNS, 63.6%; in the assay on U251 CNS, 14.4%; with PC-3 prostate it was 45%; with SK-MEL-5 melanoma, 72.6%. Also, the growth was 77.4% with UACC-62 melanoma; 37.2% with LOX IMVI melanoma; 81.9% in the assay on SK-MEL-28 melanoma; 94.1% in the assay with SK-MEL-2 melanoma; 53.9% in the assay on EKVX NSCLC; 56.5% in the assay with SN12C renal. Further, the growth in the assay with UO-31 renal is 27.4%; in the assay with TK-10 renal, 58.6%; with ACHN renal, 33.6%; in the assay on CAKI-1 renal, 48.1%; in the assay on A498 renal, 14.5%; in the assay on CCRF-CEM leukemia it was 29.2%. The growth in the assay on MOLT-4 leukemia is 1.38% (active); with SR leukemia, 0.0565% (active).
As to `O=C1/C(=C\c2ccc[nH]2)c2ccccc2N1c1ccccc1`, the growth in the assay on HT29 colon was 105%; in the assay on SNB-75 CNS it was 84.7%; in the assay on SNB-19 CNS, 92.2%; with U251 CNS, 99.3%; with PC-3 prostate it was 90.9%; in the assay with SK-MEL-5 melanoma, 90.5%. Moreover, the growth with UACC-62 melanoma is 77%; in the assay on LOX IMVI melanoma it was 96.4%; with SK-MEL-28 melanoma, 96.7%; in the assay with SK-MEL-2 melanoma, 106%; in the assay on EKVX NSCLC it was 47.7%; in the assay on SN12C renal it was 89.1%. Moreover, the growth in the assay with UO-31 renal is 93.2%; in the assay on TK-10 renal, 102%; with ACHN renal it was 92.2%; with CAKI-1 renal, 92%; with A498 renal it was 101%; in the assay with CCRF-CEM leukemia it was 99.2%. Moreover, the growth is 102% in the assay with MOLT-4 leukemia and 139% in the assay with SR leukemia.
`CN1CCN(Cc2ccc(NC(=O)c3cncc(C#Cc4nc(N)nc5[nH]ncc45)c3)cc2C(F)(F)F)CC1`: the growth is 55.3% with HT29 colon; 85% with SNB-75 CNS; 108% in the assay with SNB-19 CNS; 107% in the assay with U251 CNS; 108% with PC-3 prostate; 90.2% in the assay on SK-MEL-5 melanoma. For the same molecule, the growth was 89.3% in the assay on UACC-62 melanoma; 88.1% with LOX IMVI melanoma; 94.3% in the assay on SK-MEL-28 melanoma; 92.4% with SK-MEL-2 melanoma; 109% in the assay on EKVX NSCLC; 89.7% in the assay on SN12C renal. The growth with UO-31 renal was 122%; with TK-10 renal it was 126%; in the assay with ACHN renal, 99.8%; in the assay on CAKI-1 renal, 66.5%; with A498 renal, 102%; with CCRF-CEM leukemia, 5.35% (active). Also, in the assay with MOLT-4 leukemia, the growth is 8.02% (active).
